{"source": "PubChem BioAssay AID1347416", "about": "(National Center for Advancing Translational Sciences (NCATS), 2020)", "note": "Screen size: about 4,100 compounds; about 1,600 (39%) were called active. Roughly 25% stayed inconclusive and do not appear here. The list shows a part of the results. Unmarked numbers belong to inactive results. Calls follow the shape of the dose curve; as a rule, active = well fitted inhibition curve with a large enough effect; inconclusive = small, poorly fitted or top-dose-only effect; inactive = no such curve, though single readings can be large or run the other way. % is scaled to controls: 0 for no effect and ±100 for the full control effect; potency is read from the fitted curve at half-maximal effect.", "data": [{"assay": "qHTS Validation assay for Inhibitors of Plasmodium falciparum Dd2 growth in vitro; also: nearly all actives have a fitted effect of over 70% in size", "settings": "P. falciparum Dd2 in RBCs, SYBR Green growth, 72 h; series mostly up to 28.7 µM; activity change, negative = inhibition: at the top concentration", "outline": "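P. falciparum Dd2-infected red blood cells (2.5% hematocrit, 0.3% parasitemia) grown 72 h at 37 °C under 5% O2 with compounds in a titration, 29 uM to 0.5 nM final. Growth read as SYBR Green-1 fluorescence after ~16 h lysis; artesunate 300 nM as positive control.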", "values": [{"smiles": "O=C1c2cc(N3CCOCC3)nc(-c3ccccc3)c2CN1Cc1ccccc1", "Potency": "21.7 µM (active)"}, {"smiles": "CCCc1noc(-c2ccn3c(CNC(=O)c4ccc(OC)cc4)nnc3c2)n1", "activity change, negative = inhibition": "-13.4%"}, {"smiles": "Cc1ccsc1-c1[nH]nc2ncc(-c3ccccc3)nc12", "activity change, negative = inhibition": "0% [at 57.5 µM]"}, {"smiles": "Cc1ccccc1C(=O)N1CCC(c2nn(-c3ccc(Cl)cc3)c(=O)[nH]2)CC1", "activity change, negative = inhibition": "-11.6%"}, {"smiles": "CCc1noc(-c2cn(C3CCN(C(=O)c4ccc(N(C)C)cc4)CC3)nn2)n1", "activity change, negative = inhibition": "-18.2%"}, {"smiles": "CC(C)C(=O)NCC1CN(Cc2ccccc2)C(=O)c2c(ccnc2-c2ccc(OCC(=O)O)cc2)O1", "note": "(stereo not drawn)", "Potency": "2.11 µM (active)"}, {"smiles": "COc1ccc(S(=O)(=O)N2CCN(C(=S)NCC3CCCO3)CC2)cc1OC", "note": "(stereo not drawn)", "Potency": "6.68 µM (active)"}, {"smiles": "CCNC(=S)N/N=C/c1sc(N2CCCCC2)nc1-c1cccs1", "Potency": "0.668 µM (active)"}, {"smiles": "CCCC1c2nccn2CCCN1C(=O)c1cnco1", "note": "(stereo not drawn)", "activity change, negative = inhibition": "16.6%"}, {"smiles": "Cc1ccc(CN2CCCN(Cc3ccncc3)C(c3ccccc3)CC(=O)NCC2)s1", "note": "(stereo not drawn)", "Potency": "2.66 µM (active)"}, {"smiles": "CN(C)S(=O)(=O)N1CCC(N2C(=O)C(OCC3CC3)C23CCCCC3)CC1", "note": "(stereo not drawn)", "activity change, negative = inhibition": "-24%"}, {"smiles": "COc1ccccc1C(=O)N1CCCN(c2nnc3cccc(C)n23)CC1", "activity change, negative = inhibition": "9.24%"}, {"smiles": "CCCN(CC1CCOC1)S(=O)(=O)c1ccc(C)c(C)c1", "note": "(stereo not drawn)", "activity change, negative = inhibition": "13.2%"}, {"smiles": "COc1ccc(-c2nn(-c3ccc(F)cc3)c(OC(C)=O)c2-c2ccc(NC(C)=O)cc2)cc1OC", "Potency": "15 µM (active)"}, {"smiles": "C#CCNC(=O)C[C@@H]1c2nc(NC(=O)OCC=C)sc2C[C@@H]2[C@](C)(CO)[C@H](O)CC[C@]21C", "Potency": "15 µM (active)"}, {"smiles": "CC1CCN(C(=O)C[C@@H]2c3nc(NC(=O)c4cccc(F)c4)sc3C[C@@H]3[C@](C)(CO)[C@H](O)CC[C@]32C)CC1", "Potency": "10.6 µM (active)"}, {"smiles": "COc1cc(NC(=O)c2cc3c(Cl)nc4ccccc4c3s2)cc(OC)c1OC", "Potency": "4.73 µM (active)"}, {"smiles": "CC[C@@]1(O)CCN(C(=O)c2cccc(-c3cccc(OC)c3)c2)C[C@H]1O", "activity change, negative = inhibition": "36.8%"}, {"smiles": "Cc1cc(NCc2ccco2)nc2cc(O)ccc12", "Potency": "6.68 µM (active)"}, {"smiles": "CC(C(=O)N1CCCC1)N1CCN(S(=O)(=O)c2ccc(C(C)(C)C)cc2)CC1", "note": "(stereo not drawn)", "Potency": "3.35 µM (active)"}, {"smiles": "CN(C)C(=O)c1ccc(OC2CCN(C(=O)c3cccs3)CC2)nc1", "activity change, negative = inhibition": "-30.1%"}, {"smiles": "CN(CCc1ccccn1)c1ccc(-c2nc(COc3ccccc3)no2)cn1", "activity change, negative = inhibition": "-8.59%"}, {"smiles": "Cc1ccc(C)c(CN2C(=O)c3ccccc3S(=O)(=O)c3ccc(C(=O)NCCc4ccc(Cl)cc4)cc32)c1", "Potency": "7.5 µM (active)"}, {"smiles": "COc1ccc(-c2[nH]nc3ncc(-c4ccc([S+](C)(=O)[O-])cc4)nc23)c(C)c1", "Potency": "15.3 µM (active)"}, {"smiles": "CCCc1noc(-c2cn(C3CCN(C(=O)Cc4cccc(F)c4)CC3)nn2)n1", "activity change, negative = inhibition": "-15.8%"}, {"smiles": "Cn1cnc(S(=O)(=O)N2CCCOCCNC(=O)[C@@H]3CCC[C@@H]32)c1", "activity change, negative = inhibition": "21.7%"}, {"smiles": "Cc1ccc([S+](=O)([O-])N2CCC3(CCN(Cc4cccs4)c4ccccc4O3)CC2)cc1", "Potency": "18.8 µM (active)"}, {"smiles": "Cc1cc(C(=O)CN2C(=O)NC(c3ccccc3)(c3ccccc3)C2=O)c(C)n1Cc1ccco1", "Potency": "8.41 µM (active)"}, {"smiles": "Cc1ccc(C2Cn3nnc(-c4noc(-c5n[nH]c6c5CCCC6)n4)c3CO2)cc1", "note": "(stereo not drawn)", "Potency": "13.3 µM (active)"}, {"smiles": "CCc1ccccc1NC(=O)c1cn(C)c(=O)c2ccccc12", "activity change, negative = inhibition": "3.09%"}, {"smiles": "CN(C)CCN1C(=O)c2oc3ccc(Cl)cc3c(=O)c2C1c1cccc(Br)c1", "note": "(stereo not drawn)", "Potency": "0.531 µM (active)"}, {"smiles": "CCOC(=O)c1[nH]c(Cc2[nH]c(C(=O)OCC)c(C)c2CCC(=O)OC)c(CCC(=O)OC)c1C", "Potency": "5.31 µM (active)"}, {"smiles": "COc1cc(Cn2nnc3ccccc32)cc(Br)c1O", "activity change, negative = inhibition": "33%"}, {"smiles": "CCOC(=O)N1CCN(c2nc3ccccn3c(=O)c2C=O)CC1", "activity change, negative = inhibition": "-3.78%"}, {"smiles": "c1ccc(CCNc2nc(-c3ccccn3)cs2)cc1", "Potency": "7.5 µM (active)"}, {"smiles": "CNC(=O)CCn1ncc2cc(OCc3ccccc3-c3ccccc3OC)ccc21", "Potency": "15.3 µM (active)"}, {"smiles": "CC(C)(C)C1CCc2[nH]c3ccccc3c(=O)c2C1", "note": "(stereo not drawn)", "Potency": "1.88 µM (active)"}, {"smiles": "CC(=O)N(C)C1CCCc2ccccc21", "note": "(stereo not drawn)", "activity change, negative = inhibition": "45.2% [at 57.5 µM]"}, {"smiles": "C/C=C/c1cc(CN2CCN(c3ccccc3)CC2)c(O)c(OC)c1", "Potency": "5.96 µM (active)"}, {"smiles": "CCn1cc(C(=O)N[C@@H](CCSC)C(=O)NC(C)(C)CO)c(=O)c2cc3c(cc21)OCO3", "Potency": "2.99 µM (active)"}, {"smiles": "COc1ccc(C(=O)Nc2ccc([C@H]3OCC(=O)N(C(C)C)[C@@H]3CO)cc2)cc1", "activity change, negative = inhibition": "44.9% [at 43.1 µM]"}, {"smiles": "O=C1Nc2ccccc2C12Nc1ccccc1-c1nc3ccccc3n12", "note": "(stereo not drawn)", "Potency": "6.68 µM (active)"}, {"smiles": "Cc1nnc([C@H]2CCN(Cc3c[nH]c4ccccc34)C2)o1", "activity change, negative = inhibition": "-16.6% [at 57.5 µM]"}, {"smiles": "CC(C)C[C@@H](NC(=O)[C@@H](O)[C@H](N)Cc1ccccc1)C(=O)O", "Potency": "2.99 µM (active)"}, {"smiles": "CC(C)(C)OC(=O)N1CCC(CNC(=O)c2ccc(F)cc2)CC1", "activity change, negative = inhibition": "29.3%"}, {"smiles": "Cc1ccccc1NC(=O)Nc1ccc2nc(N3CCN(C)CC3)cc(C)c2c1", "Potency": "1.5 µM (active)"}, {"smiles": "O=C(Cn1ccc2cc(S(=O)(=O)N3CCCCCC3)ccc21)NCCc1ccc(Cl)cc1", "activity change, negative = inhibition": "-7.98%"}, {"smiles": "CCCCC(CC)CNC(=O)CCCCCn1c(=O)[nH]c2ccsc2c1=O", "note": "(stereo not drawn)", "activity change, negative = inhibition": "-7.19%"}]}]}
